Assay results taken from PubChem BioAssay (Tox21).
Inconclusive results are not listed. The source holds several records for some structures; these can differ, active in one and inactive in another. Activity calls are given as the source filed them. Unless noted, calls follow the shape of the dose curve; as a rule, active = well fitted curve in the direction sought with a large enough effect in the repeat runs; inconclusive = weak or mixed curves; inactive = no such curve, though single readings can be large; an effect the other way counts as inactive or inconclusive.

How the values were obtained:
[1] = qHTS assay to identify small molecule agonists of the peroxisome proliferator-activated receptor delta (PPARd) signaling pathway - cell viability counter screen (AID 743211); also: nearly all actives have a fitted effect of over 55% in size; also: potency is read from the fitted curve at half-maximal effect
Method in brief: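 Read-out: CellTiter-Glo luminescence, 30 min RT, measured in the same wells as the beta-lactamase reporter. Cells: GeneBLAzer PPAR delta UAS-bla HEK293H, 3000 cells/well, compound exposure 17 h at 37C.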

[2] = molecular target: Peroxisome proliferator-activated receptor delta (Homo sapiens) (UniProt Q03181); assay: qHTS assay to identify small molecule agonists of the peroxisome proliferator-activated receptor delta (PPARd) signaling pathway (AID 743212; calls by dose curve)
Method in brief: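 Beta-lactamase reporter readout: a ratiometric FRET signal from the LiveBLAzer substrate after 2 h at room temperature. Compound exposure at 37 °C in PPARδ-bla HEK293H cells driven by an upstream activator sequence.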

[3] = qHTS assay to identify small molecule antagonists of the peroxisome proliferator-activated receptor delta (PPARd) signaling pathway - cell viability counter screen (AID 743213); also: nearly all actives have a fitted effect of over 50% in size; also: potency is read from the fitted curve at half-maximal effect
Method in brief: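 Cytotoxicity counter screen: CellTiter-Glo luminescence read 30 min after addition, in the same wells as the reporter assay. There, PPARd UAS-bla HEK293H cells (3000/well) were treated 17 h at 37 C with compound and 300 nM L165041.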

[4] = molecular target: Peroxisome proliferator-activated receptor delta (Homo sapiens) (UniProt Q03181); assay: qHTS assay to identify small molecule antagonists of the peroxisome proliferator-activated receptor delta (PPARd) signaling pathway (AID 743215; active = well fitted inhibition curve with a large enough effect in the signal ratio in the repeat runs, not every such curve was filed as active; the % refers to the signal ratio;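 also: cells stimulated with agonist L165041 at 300 nM final during compound exposure; series mostly up to about 62 µM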)
Method in brief: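 Here, a reporter line (HEK293H, beta-lactamase under a UAS) measures PPARd signaling. Compounds are tested against agonist L165041 at 300 nM final concentration over 17 h at 37 C, with fluorescence read after substrate.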

[5] = molecular target: Bile acid receptor (Homo sapiens) (UniProt Q96RI1); assay: qHTS assay to identify small molecule antagonists of the farnesoid-X-receptor (FXR) signaling pathway (AID 743217; active = well fitted inhibition curve with a large enough effect in the signal ratio in the repeat runs, not every such curve was filed as active; the % refers to the signal ratio)
Method in brief: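 Test compounds are pin-transferred onto FXR-bla HEK 293T cells, then chenodeoxycholic acid is added at 50 uM final. After 16 h at 37 °C, LiveBLAzer B/G substrate is applied for 2 h at room temperature and fluorescence read.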

[6] = qHTS assay to identify small molecule agonists of the farnesoid-X-receptor (FXR) signaling pathway - cell viability counter screen (AID 743218); also: nearly all actives have a fitted effect of over 45% in size
Method in brief: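 Quantitative HTS counter screen measuring ATP-based viability via CellTiter-Glo luminescence in HEK 293T cells carrying a UAS-driven beta-lactamase reporter, after 16 h compound exposure at 37 C.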

[7] = molecular target: Bile acid receptor (Homo sapiens) (UniProt Q96RI1); assay: qHTS assay to identify small molecule agonists of the farnesoid-X-receptor (FXR) signaling pathway (AID 743220; active = well fitted activation curve with a large enough effect in the signal ratio in the repeat runs, not every such curve was filed as active; the % refers to the signal ratio)
Method in brief: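 FXR-UAS-bla HEK 293T cells carrying a UAS-driven beta-lactamase reporter were plated for 5 h at 37C/5% CO2, then exposed to DMSO-dissolved Tox21 10K compounds for 16 h at 37C. A LiveBLAzer B/G FRET substrate was loaded for 2 h at room temperature before fluorescence reading.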

[8] = qHTS assay to identify small molecule antagonists of the farnesoid-X-receptor (FXR) signaling pathway - cell viability counter screen (AID 743221; active = well fitted cell-killing curve with a large enough effect in the repeat runs, not every such curve was filed as active; also: nearly all actives have a fitted effect of over 50% in size)
Method in brief: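 HEK 293T FXR-bla cells, 5 h pre-incubation; compound + CDCA 50 uM final, 16 h, 37 C; beta-lactamase FRET read first, then CellTiter-Glo luminescence, 30 min RT.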

[9] = molecular target: Vitamin D3 receptor (Homo sapiens) (UniProt P11473); assay: qHTS assay to identify small molecule agonists of the vitamin D receptor (VDR) signaling pathway (AID 743222; calls by dose curve)
Method in brief: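 Tox21 cell reporter format: VDR-bla line, 16 h compound exposure in 5% CO2 at 37C, then fluorescence intensity after 2 h with LiveBLAzer B/G FRET substrate.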

[10] = molecular target: Vitamin D3 receptor (Homo sapiens) (UniProt P11473); assay: qHTS assay to identify small molecule antagonists of the vitamin D receptor (VDR) signaling pathway (AID 743223; active = well fitted inhibition curve with a large enough effect in the signal ratio in the repeat runs, not every such curve was filed as active; the % refers to the signal ratio)
Method in brief: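 Beta-lactamase reporter read-out: FRET substrate fluorescence after 2 h at room temperature, following 16 h exposure of VDR-bla cells to test compound plus 3 nM (final) 1alpha,25-dihydroxyvitamin D3 agonist at 37C.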

[11] = qHTS assay to identify small molecule agonists of the vitamin D receptor (VDR) signaling pathway - cell viability counter screen (AID 743224); also: nearly all actives have a fitted effect of over 50% in size; also: potency is read from the fitted curve at half-maximal effect
Method in brief: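 CellTiter-Glo viability readout on VDR-bla cells, measured after 16 h of compound treatment at 37C in the same wells.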

[12] = qHTS assay to identify small molecule antagonists of the vitamin D receptor (VDR) signaling pathway - cell viability counter screen (AID 743225); also: nearly all actives have a fitted effect of over 50% in size
Method in brief: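 Viability counter screen run in the same wells as the beta-lactamase reporter assay: HEK 293T VDR-UAS-bla cells, 16 h compound exposure at 37C with 3 nM (final) 1-alpha,25-dihydroxyvitamin D3. CellTiter-Glo luminescence, 30 min, room temperature.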

[13] = qHTS assay to identify small molecule agonists of the NFkB signaling pathway (AID 1159509; active = well fitted curve in the direction sought with a large enough effect in the signal ratio in the repeat runs, not every such curve was filed as active; the % refers to the signal ratio; also: series mostly up to about 61 µM)
Method in brief: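 Agonist activity was read as beta-lactamase-driven FRET change (460 and 530 nm emission, 405 nm excitation) following 1.5 hr substrate loading at room temperature. Beforehand, ME-180 NFkB-bla reporter cells were treated with compounds for 5 hr at 37 C.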

[14] = qHTS assay to identify small molecule agonists of the NFkB signaling pathway - cell viability counter screen (AID 1159515; calls by dose curve; also: series mostly up to about 61 µM; nearly all actives have a fitted effect of over 55% in size)
Method in brief: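 Tox21 library compounds were tested for cytotoxicity against NFkB-bla ME-180 cells during a 5 hr exposure at 37 C. CellTiter-Glo luminescence served as the viability read-out.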

[15] = qHTS assay to identify small molecule agonists of the endoplasmic reticulum stress response signaling pathway (AID 1159516; active = well fitted activation curve with a large enough effect in the signal ratio in the repeat runs, not every such curve was filed as active; the % refers to the signal ratio)
Method in brief: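 Fluorescence at 460 and 530 nm (405 nm excitation) reports beta-lactamase from an ER stress response element in HeLa cells treated 5 hr at 37 C.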

[16] = qHTS assay to identify small molecule antagonists of the retinoid-related orphan receptor gamma (ROR-gamma) signaling pathway - cell viability counter screen (AID 1159520); also: nearly all actives have a fitted effect of over 50% in size
Method in brief: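 Cytotoxicity was read from cellular ATP (CellTiter-Glo luminescence) after 16 hr at 37 C with 1 uM doxycycline induction. The inducer was added 2 hr after compound transfer to Tet-on ROR gamma CHO cells.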

[17] = molecular target: Nuclear receptor ROR-gamma (Homo sapiens) (UniProt P51449); assay: qHTS assay to identify small molecule antagonists of the retinoid-related orphan receptor gamma (ROR-gamma) signaling pathway (AID 1159521)
Method in brief: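 Luminescence readout (ONE-Glo, 30 min RT) after 16 h doxycycline induction; loss of signal scored as antagonism. CHO cells with TET-inducible RORγ and RORE-LUC reporter; compounds added 2 h before 1 uM final doxycycline.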

[18] = qHTS assay to identify small molecule agonists of the AP-1 signaling pathway - cell viability counter screen (AID 1159525; calls by dose curve; also: nearly all actives have a fitted effect of over 55% in size)
Method in brief: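 Intracellular ATP by Cell Titer Glo luminescence (30 min, RT) in the same ME-180 AP-1-bla wells after the 5 h compound exposure at 37 °C. Normalised to tetra n-octyl ammonium bromide and DMSO controls.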

[19] = qHTS assay to identify small molecule agonists of the AP-1 signaling pathway (AID 1159526; calls by dose curve)
[20] = qHTS assay to identify small molecule agonists of the endoplasmic reticulum stress response signaling pathway - cell viability counter screen (AID 1159517; calls by dose curve)
Method in brief: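 ESRE-bla HeLa cells (1,500/well) were plated overnight at 37 C and exposed to compounds for 5 hr. After the 2 hr beta-lactamase substrate read, CellTiter-Glo went into the same wells, and luminescence was read after 30 min at room temperature.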

Measured: Potency

Sequence of Bile acid receptor (Homo sapiens) (Q96RI1 whole entry, looked up): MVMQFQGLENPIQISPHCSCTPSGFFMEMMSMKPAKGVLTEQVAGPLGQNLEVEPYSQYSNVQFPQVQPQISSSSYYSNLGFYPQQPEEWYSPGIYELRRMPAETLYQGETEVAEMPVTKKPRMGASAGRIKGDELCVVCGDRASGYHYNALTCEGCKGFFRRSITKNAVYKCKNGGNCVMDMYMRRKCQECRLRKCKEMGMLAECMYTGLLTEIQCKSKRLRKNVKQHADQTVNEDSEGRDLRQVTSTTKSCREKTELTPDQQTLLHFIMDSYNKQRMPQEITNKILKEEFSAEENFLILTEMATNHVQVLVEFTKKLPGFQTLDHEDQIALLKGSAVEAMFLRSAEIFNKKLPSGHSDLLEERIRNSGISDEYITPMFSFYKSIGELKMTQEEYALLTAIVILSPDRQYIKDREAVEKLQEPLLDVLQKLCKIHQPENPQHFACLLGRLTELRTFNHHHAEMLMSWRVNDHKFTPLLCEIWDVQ
Sequence of Peroxisome proliferator-activated receptor delta (Homo sapiens) (Q03181 whole entry, looked up): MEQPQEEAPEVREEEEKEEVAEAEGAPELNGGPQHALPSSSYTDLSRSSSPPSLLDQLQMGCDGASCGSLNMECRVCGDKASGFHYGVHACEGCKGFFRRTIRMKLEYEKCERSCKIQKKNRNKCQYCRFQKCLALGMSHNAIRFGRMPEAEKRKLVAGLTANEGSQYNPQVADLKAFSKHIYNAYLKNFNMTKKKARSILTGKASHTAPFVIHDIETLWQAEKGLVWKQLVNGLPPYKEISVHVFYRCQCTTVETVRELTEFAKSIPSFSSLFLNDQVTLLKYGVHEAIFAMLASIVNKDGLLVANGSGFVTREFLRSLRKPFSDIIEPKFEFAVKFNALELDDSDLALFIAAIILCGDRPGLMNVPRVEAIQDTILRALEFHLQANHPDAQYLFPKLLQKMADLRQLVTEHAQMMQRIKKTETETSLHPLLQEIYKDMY
Sequence of Vitamin D3 receptor (Homo sapiens) (P11473 whole entry, looked up): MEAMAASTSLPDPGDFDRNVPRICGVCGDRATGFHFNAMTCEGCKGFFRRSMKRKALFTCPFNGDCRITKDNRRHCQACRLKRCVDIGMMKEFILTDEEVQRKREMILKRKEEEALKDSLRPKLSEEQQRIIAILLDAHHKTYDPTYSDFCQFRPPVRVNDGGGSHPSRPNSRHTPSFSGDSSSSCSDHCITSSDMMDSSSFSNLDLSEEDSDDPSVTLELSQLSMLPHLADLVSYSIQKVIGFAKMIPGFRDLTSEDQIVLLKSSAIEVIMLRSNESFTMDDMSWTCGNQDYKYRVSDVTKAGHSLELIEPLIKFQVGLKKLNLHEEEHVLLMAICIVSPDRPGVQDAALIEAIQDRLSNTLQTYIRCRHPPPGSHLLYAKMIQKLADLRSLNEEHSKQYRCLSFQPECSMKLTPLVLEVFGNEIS

CC1=CC(=O)CC(C)(C)C1(O)/C=C/C(C)=C\C(=O)O (centres undefined)
inactive: [1] | [2] | [3] | [4] | [5] | [6] | [7] | [8] | [9] | [10] | [11] | [12] | [13] | [14] | [15] | [16] | [17] | [18] | [19]

COc1ccccc1N=Nc1c(S(=O)(=O)O)cc2cc(S(=O)(=O)O)cc(NC(C)=O)c2c1O
inactive: [1] | [6] | [8] | [9] | [10] | [11] | [12] | [13] | [14] | [15] | [20] | [19]

OC/C(Br)=C(\Br)CO
inactive: [1] | [2] | [3] | [4] | [6] | [8] | [9] | [10] | [11] | [13] | [14] | [15] | [16] | [17] | [18] | [19]

OCCSc1ccccc1
inactive: [1] | [4] | [6] | [8] | [9] | [10] | [11] | [13] | [14] | [15] | [20] | [18] | [19]

COc1cc2c(cc1OC)-c1cc(=Nc3c(C)cc(C)cc3C)n(C)c(=O)n1CC2
inactive: [6] | [8] | [10] | [12] | [13] | [14] | [15] | [20] | [18] | [19]

Cc1cc(O)c(C(C)C)cc1Cl
inactive: [1] | [2] | [3] | [4] | [5] | [6] | [7] | [8] | [9] | [10] | [11] | [12] | [13] | [14] | [15] | [16] | [17] | [18]

CO[C@H]1O[C@H](CO)[C@@H](O)[C@H](O)[C@H]1O
inactive: [1] | [2] | [4] | [5] | [6] | [7] | [8] | [9] | [10] | [11] | [13] | [14] | [15] | [16] | [17] | [19]

N#C[C@@H]1C[C@@H]2C[C@@H]2N1C(=O)[C@@H](N)C12CC3CC(CC(O)(C3)C1)C2
inactive: [1] | [5] | [6] | [7] | [8] | [9] | [11] | [12] | [13] | [14] | [15] | [20] | [18] | [19]

C[N+]1(C)CCC(=C(c2ccccc2)c2ccccc2)CC1
inactive: [1] | [3] | [5] | [6] | [7] | [8] | [9] | [10] | [11] | [12] | [13] | [14] | [15] | [16] | [17] | [18] | [19]

CCN(CC)CCNC(=O)c1ccc(NC(C)=O)cc1
inactive: [1] | [2] | [3] | [4] | [5] | [6] | [7] | [8] | [9] | [11] | [12] | [13] | [14] | [15] | [16] | [17] | [18] | [19]

Cc1oncc1C(=O)Nc1ccc(C(F)(F)F)cc1
active: [3] 49 µM
38.9 µM (active) and inactive: [11]
inactive: [2] | [4] | [5] | [6] | [7] | [8] | [12] | [13] | [14] | [15] | [16] | [17] | [18] | [19]
54.9 µM (active) and inactive: [1]

CCC(C(=O)OCCN(CC)CC)c1ccccc1 (centres undefined)
inactive: [1] | [2] | [3] | [4] | [6] | [8] | [9] | [10] | [11] | [12] | [13] | [14] | [15] | [20] | [18]

C(=C\c1ccccc1)/CN1CCN(C(c2ccccc2)c2ccccc2)CC1
active: [1] 29.8 µM
inactive: [7] | [8] | [9] | [10] | [12] | [13] | [14] | [15] | [20] | [18]

COc1cc2[nH]c(=O)[nH]c(=O)c2cc1OC
inactive: [1] | [2] | [4] | [6] | [8] | [9] | [10] | [11] | [12] | [13] | [14] | [15] | [16] | [17] | [18] | [19]

CCNC(=O)N1CCN(CCCC(c2ccc(F)cc2)c2ccc(F)cc2)CC1
inactive: [2] | [3] | [6] | [8] | [10] | [12] | [13] | [14] | [15] | [20] | [18] | [19]
